# TLR4 MyD88 comp – blocks binding of human TLR4 to MyD88; inhibition, % at 8.4 µM; hit rate 0.18% among 200,000; HeLa CL3-4 TLR4/MyD88 BLA complementation, FRET ratio; O00206+Q99836; in the data active = inhibition above about 25%;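 note: 0% = vehicle and 100% = reference inhibitor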
# Target sequence (O00206 whole entry, looked up): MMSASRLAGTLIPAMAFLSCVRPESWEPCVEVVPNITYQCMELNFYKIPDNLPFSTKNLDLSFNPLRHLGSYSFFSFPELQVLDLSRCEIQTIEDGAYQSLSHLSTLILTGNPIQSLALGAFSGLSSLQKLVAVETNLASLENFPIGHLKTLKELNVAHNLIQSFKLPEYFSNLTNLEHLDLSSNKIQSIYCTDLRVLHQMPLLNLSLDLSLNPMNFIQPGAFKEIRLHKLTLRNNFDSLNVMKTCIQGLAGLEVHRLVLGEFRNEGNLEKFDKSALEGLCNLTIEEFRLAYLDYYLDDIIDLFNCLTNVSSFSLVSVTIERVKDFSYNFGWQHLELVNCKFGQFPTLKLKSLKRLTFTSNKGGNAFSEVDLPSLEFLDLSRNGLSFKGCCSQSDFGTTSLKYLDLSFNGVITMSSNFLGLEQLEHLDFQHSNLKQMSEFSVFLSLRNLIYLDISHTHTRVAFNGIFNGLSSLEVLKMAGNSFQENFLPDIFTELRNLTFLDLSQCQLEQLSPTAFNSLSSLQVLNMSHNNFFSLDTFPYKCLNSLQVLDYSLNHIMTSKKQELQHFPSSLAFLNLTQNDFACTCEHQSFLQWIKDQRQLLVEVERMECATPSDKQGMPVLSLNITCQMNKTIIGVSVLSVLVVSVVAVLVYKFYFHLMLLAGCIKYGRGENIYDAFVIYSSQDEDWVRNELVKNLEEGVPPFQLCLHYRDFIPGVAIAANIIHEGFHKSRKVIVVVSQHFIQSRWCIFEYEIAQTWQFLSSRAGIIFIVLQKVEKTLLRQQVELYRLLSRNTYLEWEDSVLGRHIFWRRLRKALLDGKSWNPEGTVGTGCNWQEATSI
# Target sequence (Q99836 whole entry, looked up): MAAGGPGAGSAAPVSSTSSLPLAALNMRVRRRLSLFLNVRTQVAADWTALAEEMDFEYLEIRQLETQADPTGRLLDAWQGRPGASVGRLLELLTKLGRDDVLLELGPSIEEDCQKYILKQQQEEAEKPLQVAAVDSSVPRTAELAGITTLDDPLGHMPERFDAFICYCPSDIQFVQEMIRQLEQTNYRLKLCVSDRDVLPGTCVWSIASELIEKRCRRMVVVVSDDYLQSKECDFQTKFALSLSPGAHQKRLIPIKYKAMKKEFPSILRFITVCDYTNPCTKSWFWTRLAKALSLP
# TLR9-MyD88 inh – TLR9-MyD88 interaction inhibition; Q9NR96+Q99836; CHO BLA complementation TLR9-MyD88, CCF4 FRET ratio; inhibition, % at 4.98 µM; hit rate 0.21% among 340,000;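 active = inhibition above the mean over all tested compounds plus 3 SD, cut at about 21% in these data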;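 note: 0% = DMSO only wells and 100% = clavulanate BLA inhibitor control wells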
# NOD2-RIPK2 inh – inhibitors of human NOD2-RIPK2 interaction | inhibition, % at 4.98 µM | CHO BLA complementation NOD2-RIPK2, CCF4 ratio | hit rate 0.38% among 360,000 | O43353 | AID 624267; in the data active = inhibition above about 21%;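 note: 0% = vehicle only and 100% = reference blocker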
# IDE inh – inhibits human insulin-degrading enzyme in HEK cells | P14735 | FAbetaB cleavage, fluorescence polarization | inhibition, % at 5.59 µM | hit rate 0.41% among 320,000 | AID 434962;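 active = percent inhibition above the average of all tested compounds plus 3 SD, set per screening campaign, cut at about 16% in these data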;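 note: IDE supplied by intact live HEK cells; FP after avidin binding of uncleaved biotin substrate so inhibition keeps polarization high; 0% = DMSO wells and 100% = 60 µM reference IDE inhibitor Ii1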
# IDE act – boosts human insulin-degrading enzyme activity in HEK cells. FAbeta-B cleavage, fluorescence polarization; 0% vehicle, 100% cell-free pure enzyme wells. P14735. hit rate 0.073% among 340,000. activation, % at 5.96 µM;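 active = activation above the mean of all tested compounds plus 3 SD, set per screening campaign, cut at about 17% in these data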
# TLR4 MyD88 cnf – TLR4-MyD88 interaction inhibition confirmed; HeLa CL3-4 BLA complementation, CCF4 FRET ratio; shares compounds with TLR4 MyD88 comp; inhibition, % at 8.4 µM; hit rate 50% among 350;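 active = mean inhibition across three repeat runs above about 25% carried over from the earlier screen, limit read from the data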;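 note: plate controls were DMSO only for no effect and clavulanic acid blocking BLA at full dose for full effect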
# BLA inhibitor ct – inhibits beta-lactamase activity, counter-screen to TLR4-MyD88 binding inhibitors; shares compounds with TLR4 MyD88 comp; HeLa BLA reporter, CCF4 FRET ratio; inhibition, % at 8.4 µM; hit rate 63% among 350;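 active = mean inhibition over three repeats above about 26% taken from the earlier screen, limit read from the data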;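 note: HeLa cells stably expressing beta-lactamase reporter as counterscreen for TLR4-MyD88 inhibitors; 0% = DMSO and 100% = clavulanic acid full inhibition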
# IDE inh confirm – confirmation of human insulin-degrading enzyme inhibitors in cells | shares compounds with IDE inh | HEK cells, FAbetaB cleavage, fluorescence polarization | inhibition, % at 5.59 µM | hit rate 51% among 1,200 | AID 435028;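 active = mean inhibition across triplicate wells above the cutoff set by the earlier primary insulin-degrading enzyme screen, cut at about 16% in these data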;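 note: 0% = DMSO wells and 100% = 60 µM reference IDE inhibitor Ii1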
# HEK cytotox – HEK cell cytotoxicity, counter-screen for IDE inhibitors. inhibition, % at 5.59 µM. shares compounds with IDE inh. HEK293 cytotoxicity, ATP luminescence. hit rate 28% among 1,200; in the data active = inhibition above about 22%;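 note: 0% = vehicle wells and 100% = reference cytotoxic drug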
# TLR9-MyD88 cf – TLR9-MyD88 interaction inhibition, confirmation; shares compounds with TLR9-MyD88 inh; CHO TLR9/MyD88 BLA complementation, CCF4 FRET ratio; hit rate 51% among 680; inhibition, % at 4.98 µM;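 active = mean inhibition across three repeats above about 21% taken from the earlier screen, limit read from the data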;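 note: blue over green emission ratio reports constitutive TLR9 MyD88 association via BLA complementation; 0% = DMSO vehicle wells and 100% = clavulanate BLA inhibitor wells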
# BLA counter-1 – counter-screen for TLR9-MyD88 inhibitors: non-selective beta-lactamase inhibitors. AID 540251. hit rate 7% among 680. inhibition, % at 4.98 µM. CHO-BLA cells, CCF4 FRET ratio, BLA reporter. shares compounds with TLR9-MyD88 inh;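 active = mean inhibition above a 50% cutoff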;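 note: counterscreen of TLR9-MyD88 hits on CMV-driven BLA in CHO-K1 cells; 0% = DMSO alone and 100% = clavulanate blocking BLA; higher means less blue over green ratio so more BLA blockade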
# TLR9 CHO cytotox – counter-screen for TLR9-MyD88 inhibitors: cytotoxicity in CHO cells; shares compounds with TLR9-MyD88 inh; hit rate 39% among 680; luminescence; inhibition, % at 4.98 µM; AID 588336; in the data active = inhibition above about 11%
# NOD2-RIPK2 conf – NOD2-RIPK2 interaction inhibition confirmed; shares compounds with NOD2-RIPK2 inh; CHO cells, NOD2-RIPK2 BLA complementation, CCF4 FRET; inhibition, % at 4.98 µM; hit rate 70% among 1,200;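 active = mean inhibition across replicates above a set limit taken from the earlier primary screen, cut at about 21% in these data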;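 note: 0% = DMSO-only wells and the high end = clavulanate BLA-blocked wells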
# BLA counter-2 – counter-screen for NOD2-RIPK2 interaction inhibitors: BLA reporter | hit rate 57% among 1,200 | shares compounds with NOD2-RIPK2 inh | CHO BLA reporter, CCF4 FRET ratio, counterscreen | AID 624371 | inhibition, % at 4.98 µM;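 active = mean inhibition above the low-control mean inhibition plus three low-control SD, cut at about 11% in these data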;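 note: 0% = DMSO only wells and 100% = clavulanate high control wells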
# Starred values were filed as active, the others as inactive; nt = no result shown. Only some compounds are listed: those with a hit (about 0.87% of all), similar ones and a draw of the others.
SMILES,TLR4 MyD88 comp,TLR9-MyD88 inh,NOD2-RIPK2 inh,IDE inh,IDE act,IDE inh confirm,HEK cytotox,others
CCOc1ccccc1-n1c(SCC(=O)N(C(C)C)C(C)C)nnc1-c1cccnc1,1.1,-6.3,-3.3,12.3,-19.9,nt,nt,
Cc1ccc(NC(=O)CN(C)C(=O)Cn2ncc(Cl)c(Cl)c2=O)cc1,31.9*,15.7,25.3*,4.4,1.7,nt,nt,TLR4 MyD88 cnf=16.3;BLA inhibitor ct=3.9;NOD2-RIPK2 conf=23.0*;BLA counter-2=4.9
O=C(CNC1CCN(Cc2ccccc2)CC1)Nc1ccc(S(=O)(=O)N2CCCCC2)cc1,nt,-1.0,-3.3,-4.4,-0.7,nt,nt,
CCOc1ccccc1NC(=O)CSc1nnc2ccc(-c3ccncc3)nn12,-11.1,-9.9,-10.8,22.3*,-16.3,9.0,9.1,
Cc1c(C(=O)NCc2ccccn2)sc2nc(-c3ccccc3)cn12,-1.9,-3.4,0.7,8.1,-5.8,nt,nt,
CN1CCN(C(=O)CCCN2C(=O)/C(=C/c3cccc(Br)c3)SC2=S)CC1,nt,1.7,-2.3,nt,2.9,nt,nt,
CCOc1ccc(NC(=O)CSc2nc3[nH]ncc3c(=O)n2-c2ccccc2OC)cc1,11.4,9.0,-6.4,61.9*,-38.4,8.1,7.2,
CCC1CCCN1Cn1cnc2c([nH]c3ccc(Cl)cc32)c1=O (configuration not stated),-3.3,7.8,5.6,17.2*,-3.3,1.0,20.6,
CCCCNc1c2c3c(cccc3n(C)c1=O)C(=O)c1ccccc1-2,40.8*,35.7*,47.4*,103.2*,29.7*,25.9*,31.5*,TLR4 MyD88 cnf=25.9*;BLA inhibitor ct=46.9*;TLR9-MyD88 cf=25.7*;BLA counter-1=25.8;TLR9 CHO cytotox=6.3;NOD2-RIPK2 conf=51.8*;BLA counter-2=57.5*
N#Cc1ccc(S(=O)(=O)N2CCc3[nH]c4ccc(F)cc4c3C2)cc1,nt,2.9,2.4,2.0,6.8,nt,nt,
Cc1ccccc1N(CC(=O)Nc1ccccc1C(=O)O)S(C)(=O)=O,15.0,4.3,-5.2,23.2*,-34.4,14.1,5.7,
CC(C)(C)SCCNC(=O)CN(c1ccccc1)S(=O)(=O)c1ccc(F)cc1,-3.9,-7.8,5.4,3.7,0.7,nt,nt,
CCOC(=O)CS(=O)(=O)c1ccccc1,9.5,-6.0,-10.7,-0.7,4.6,nt,nt,
COc1ccc2[nH]c3c(N4CCc5ccccc5C4)ncnc3c2c1,nt,7.2,5.9,20.4*,-26.9,13.0,72.7*,
CC(NC(=O)COc1ccc(/C=N/NC(=O)CO)cc1)c1ccccc1 (configuration not stated),nt,-1.2,3.0,7.5,4.7,nt,nt,
O=C(Cc1nc2ccccc2[nH]1)c1cccc([N+](=O)[O-])c1,nt,6.9,-15.6,1.7,6.5,nt,nt,
O=C(c1cnn(C(=O)c2cccc(S(=O)(=O)N3CCOCC3)c2)c1)c1ccccc1O,-6.7,-0.5,-6.7,-2.8,2.7,nt,nt,
O=c1[nH]c2ccccc2nc1/C=C(\O)c1cccs1,4.8,16.0,15.7,47.4*,-44.7,74.5*,14.1,
Cc1c(C(=O)NCc2ccccn2)sc2nc(-c3ccc(F)cc3)cn12,-16.8,-2.4,-6.8,19.6*,-11.1,11.3,62.5*,
O=C(Nc1ccc(Cl)c(C(F)(F)F)c1)[C@@H]1CC=C[C@@H]2CCN(Cc3ccc(Cl)c(Cl)c3)C(=O)[C@@H]21,nt,-8.8,0.0,4.0,3.4,nt,nt,
COc1ccc(OC)c(CCNC(=O)Cn2nc(C)c3c(C)n(-c4ccccc4)nc3c2=O)c1,nt,-1.9,2.8,1.3,6.2,nt,nt,
CCOC(=O)CC1=C(C(=O)OCC)C(c2cccnc2)C(C#N)=C(N)O1 (configuration not stated),-1.1,2.5,-4.9,4.2,-1.2,nt,nt,
CNC(=O)COC(=O)c1ccccc1C(=O)c1ccc(Cl)c([N+](=O)[O-])c1,31.6*,25.4*,24.5*,nt,3.7,nt,nt,TLR4 MyD88 cnf=22.0;BLA inhibitor ct=5.3;TLR9-MyD88 cf=23.2*;BLA counter-1=18.5;TLR9 CHO cytotox=7.6;NOD2-RIPK2 conf=52.9*;BLA counter-2=6.8
C=CCn1c(O)c(N=NC(=S)Nc2cccc(C)c2)c2ccccc21,-11.5,0.9,-0.8,24.5*,-4.2,2.1,81.9*,
COc1cc(-c2noc(CCCC(=O)Nc3ccc(C(N)=O)cc3)n2)cc(OC)c1OC,nt,nt,-8.5,-11.3,nt,nt,nt,
SMILES,TLR4 MyD88 comp,TLR9-MyD88 inh,NOD2-RIPK2 inh,IDE inh,IDE act,IDE inh confirm,HEK cytotox,others
O=c1[nH]c2ccccc2nc1/C=C/c1ccc(O)cc1,35.7*,36.1*,38.3*,nt,-9.8,nt,nt,TLR4 MyD88 cnf=30.1*;BLA inhibitor ct=52.9*;TLR9-MyD88 cf=19.2;BLA counter-1=20.9;TLR9 CHO cytotox=6.3;NOD2-RIPK2 conf=42.0*;BLA counter-2=52.6*
COc1ccc(OC)c(S(=O)(=O)NCc2ccccn2)c1,nt,0.8,6.6,3.4,2.3,nt,nt,
O=C(CCS(=O)(=O)c1ccc(Cl)cc1)N1CCCc2ccccc21,nt,3.9,-14.7,-7.1,4.7,nt,nt,
Fc1ccc2[nH]c3c(N4CCN(c5ccccc5)CC4)ncnc3c2c1,-2.1,3.7,5.3,50.4*,-9.3,33.5*,55.1*,
COC(=O)CN1C(=O)S/C(=C/c2ccc(N3CCCCC3)o2)C1=O,13.4,5.6,12.0,3.2,-141.8,nt,nt,
COc1cc(/C=C/c2cc(C(=O)O)c3ccccc3n2)cc(OC)c1O,13.5,-8.8,-9.2,-4.8,-0.1,nt,nt,
CCc1ccccc1-n1c(SCC(=O)N2CCCC2)nc2[nH]ncc2c1=O,-5.5,-0.4,8.3,11.7,-3.4,nt,nt,
O=C1/C(=C/c2ccco2)CCc2ccccc21,-6.8,4.4,-4.7,2.4,-1.2,nt,nt,
Cc1cc(Cl)n2c(nc3ccccc32)c1C#N,45.3*,-3.9,23.3*,nt,-0.7,nt,nt,TLR4 MyD88 cnf=52.1*;BLA inhibitor ct=55.9*;NOD2-RIPK2 conf=86.5*;BLA counter-2=62.7*
COc1cc(/C=C/C(=O)CC(=O)/C=C/c2ccc(O)c(OC)c2)ccc1O,32.1*,28.4*,37.0*,30.8*,-63.4,81.0*,8.6,TLR4 MyD88 cnf=20.0;BLA inhibitor ct=42.7*;TLR9-MyD88 cf=30.2*;BLA counter-1=26.3;TLR9 CHO cytotox=7.4;NOD2-RIPK2 conf=59.2*;BLA counter-2=61.0*
